The supplement of paper PMC11006884
Targets with a hit are over-represented here; the source holds about 6,500 in all. About 2% of all pairs of compound and target were hits.

Compound: COC(=O)C#Cc1ccccc1 [methyl 3-phenylpropiolate]
Assay: log2 ratio of iodoacetamide-alkyne labeling of the cysteine site, DMSO over compound (competition); higher = stronger covalent engagement of the cysteine by the compound, active = 1 or more
Conditions: 500 µM; treatment time 1 h; system: HEK293T cell lysate
In short: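 HEK293T lysate (2 mg/mL) was treated with DMSO or electrophile (500 µM, 1 h, ambient temperature), then iodoacetamide alkyne (1 h), clicked to sCIP-TMT reagents, pooled, trypsin-digested overnight at 37 °C, streptavidin-enriched and acid-eluted. Peptides were run on Orbitrap Eclipse LC-MS/MS with FAIMS and quantified in FragPipe. The log2 competition ratio per cysteine is mean control-channel over mean compound-channel reporter intensity. Duplicate channels and three replicates were used, and cysteines quantified in only one replicate were excluded.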

Row | Target | log2 ratio of iodoacetamide-alkyne labeling
1 | CCT7 C158 (UniProt Q99832) | 0.152 (inactive)
2 | UniProt Q8IX01_C656 | 2.27 (active)
3 | UniProt Q96L50_C246 | 0.109 (inactive)
4 | UniProt Q6PJG6_C228 | 1.06 (active)
5 | UniProt Q7LBC6_C1212 | 0.571 (inactive)
6 | CAND1 C413 (UniProt Q86VP6) | 0.304 (inactive)
7 | MAP1S C841 (UniProt Q66K74) | 0.464 (inactive)
8 | DDX54 C73 (UniProt Q8TDD1) | 0.301 (inactive)
9 | GRWD1 C299 (UniProt Q9BQ67) | 0.364 (inactive)
10 | CRBN C78 (UniProt Q96SW2) | 0.133 (inactive)
11 | ATRIP C74 (UniProt Q8WXE1) | 0.563 (inactive)
12 | TET2 C332 (UniProt Q6N021) | 0.594 (inactive)
13 | SMARCC1 C164 (UniProt Q92922) | 0.146 (inactive)
14 | PNKP C516 (UniProt Q96T60) | 0.166 (inactive)
15 | IRF2BP2 C16 (UniProt Q7Z5L9) | 0.113 (inactive)
16 | UniProt Q9BSH4_C112 | -0.152 (inactive)
17 | NOC3L C683 (UniProt Q8WTT2) | 0.191 (inactive)
18 | MARC1 C273 (UniProt Q5VT66) | 0.102 (inactive)

Row | Target | log2 ratio of iodoacetamide-alkyne labeling
19 | KHSRP C296 (UniProt Q92945) | 0.00483 (inactive)
20 | DCUN1D4 C253 (UniProt Q92564) | 0.287 (inactive)
21 | ZNF318 C1559 (UniProt Q5VUA4) | 0.605 (inactive)
22 | HSPH1 C650 (UniProt Q92598) | 0.025 (inactive)
23 | DIS3L2 C312 (UniProt Q8IYB7) | 0.226 (inactive)
24 | SMCR8 C644 (UniProt Q8TEV9) | 0.488 (inactive)
25 | ACO2 C385 (UniProt Q99798) | 1.66 (active)
26 | CCAR1 C579 (UniProt Q8IX12) | 0.0854 (inactive)
27 | ADO C258 (UniProt Q96SZ5) | 0.15 (inactive)
28 | CYFIP1 C98 (UniProt Q7L576) | 1.78 (active)
29 | ZNF746 C425 (UniProt Q6NUN9) | 0.385 (inactive)
30 | NCAPG C751 (UniProt Q9BPX3) | 0.416 (inactive)
31 | OSBPL9 C720 (UniProt Q96SU4) | -0.0484 (inactive)
32 | HEATR3 C173 (UniProt Q7Z4Q2) | 0.137 (inactive)
33 | CAMSAP1 C1379 (UniProt Q5T5Y3) | 1.45 (active)
34 | POM121 C461 (UniProt Q96HA1) | 0.43 (inactive)
35 | ANKRD40 C209 (UniProt Q6AI12) | 0.466 (inactive)
